For seven compounds, potency estimated from few doses and IC50 results are on record in paper PMC11062922 (Nature Chemical Biology, 2023).

One experiment has as its system CSNK2A1;CSNK2A3. Also on record: species or system human, MV4-11 + K-562 + COLO205 + SK-N-BE2 + OVCAR-8. The following applies: read-out: apparent Kd, n = 1.
In another experiment the test system is CSNK2A2. Also noted: species or system human, MV4-11 + K-562 + COLO205 + SK-N-BE2 + OVCAR-8. The following applies: read-out: apparent Kd, n = 1.
In experiment [1] the test system is PKN3. Particulars: hek293t cells.
The next experiment has as its system AAK1. Also noted: species or system human, MV4-11 + K-562 + COLO205 + SK-N-BE2 + OVCAR-8. Particulars: read-out: apparent Kd; compound concentrations:100 nM and 1000 nM (sheet 'Samples'); n = 1.
Another experiment concerns BMP2K. Also noted: species or system human, MV4-11 + K-562 + COLO205 + SK-N-BE2 + OVCAR-8. The following applies: read-out: apparent Kd; compound concentrations:100 nM and 1000 nM (sheet 'Samples'); n = 1.
The test system of the next experiment is CLK1. Also noted: species or system human, MV4-11 + K-562 + COLO205 + SK-N-BE2 + OVCAR-8. The following applies: read-out: apparent Kd; compound concentrations:100 nM and 1000 nM (sheet 'Samples'); n = 1.
In another experiment the test system is CLK4. Also on record: species or system human, MV4-11 + K-562 + COLO205 + SK-N-BE2 + OVCAR-8. The following applies: read-out: apparent Kd; compound concentrations:100 nM and 1000 nM (sheet 'Samples'); n = 1.
The test system of another experiment is FLT4. Also noted: species or system human, MV4-11 + K-562 + COLO205 + SK-N-BE2 + OVCAR-8. The following applies: read-out: apparent Kd; compound concentrations:100 nM and 1000 nM (sheet 'Samples'); n = 1.
For another experiment, the system named is GAK. Also noted: species or system human, MV4-11 + K-562 + COLO205 + SK-N-BE2 + OVCAR-8. Particulars: read-out: apparent Kd; compound concentrations:100 nM and 1000 nM (sheet 'Samples'); n = 1.
In the next experiment the test system is GSK3A. Also noted: species or system human, MV4-11 + K-562 + COLO205 + SK-N-BE2 + OVCAR-8. The following applies: read-out: apparent Kd; compound concentrations:100 nM and 1000 nM (sheet 'Samples'); n = 1.
The subject of a further experiment is GSK3B. Also noted: species or system human, MV4-11 + K-562 + COLO205 + SK-N-BE2 + OVCAR-8. Particulars: read-out: apparent Kd; compound concentrations:100 nM and 1000 nM (sheet 'Samples'); n = 1.
A further experiment concerns MELK. Also noted: species or system human, MV4-11 + K-562 + COLO205 + SK-N-BE2 + OVCAR-8. Particulars: read-out: apparent Kd; compound concentrations:100 nM and 1000 nM (sheet 'Samples'); n = 1.
A further experiment relates to NUAK1. Also on record: species or system human, MV4-11 + K-562 + COLO205 + SK-N-BE2 + OVCAR-8. The following applies: read-out: apparent Kd; compound concentrations:100 nM and 1000 nM (sheet 'Samples'); n = 1.
Another experiment concerns PAK4. Also noted: species or system human, MV4-11 + K-562 + COLO205 + SK-N-BE2 + OVCAR-8. Particulars: read-out: apparent Kd; compound concentrations:100 nM and 1000 nM (sheet 'Samples'); n = 1.
The next experiment relates to PKN1. Also on record: species or system human, MV4-11 + K-562 + COLO205 + SK-N-BE2 + OVCAR-8. The following applies: read-out: apparent Kd, n = 1.
Experiment [2] deals with PKN3. Also noted: species or system human, MV4-11 + K-562 + COLO205 + SK-N-BE2 + OVCAR-8. The following applies: read-out: apparent Kd, n = 1.
In a further experiment the test system is PRKAG1. Also on record: species or system human, MV4-11 + K-562 + COLO205 + SK-N-BE2 + OVCAR-8. Particulars: read-out: apparent Kd; compound concentrations:100 nM and 1000 nM (sheet 'Samples'); n = 1.
The next experiment deals with Q6ZSR9 (human, UniProt Q6ZSR9). Also noted: species or system MV4-11 + K-562 + COLO205 + SK-N-BE2 + OVCAR-8. Particulars: read-out: apparent Kd; compound concentrations:100 nM and 1000 nM (sheet 'Samples'); n = 1.
Chain of Q6ZSR9 (Q6ZSR9 whole entry, looked up): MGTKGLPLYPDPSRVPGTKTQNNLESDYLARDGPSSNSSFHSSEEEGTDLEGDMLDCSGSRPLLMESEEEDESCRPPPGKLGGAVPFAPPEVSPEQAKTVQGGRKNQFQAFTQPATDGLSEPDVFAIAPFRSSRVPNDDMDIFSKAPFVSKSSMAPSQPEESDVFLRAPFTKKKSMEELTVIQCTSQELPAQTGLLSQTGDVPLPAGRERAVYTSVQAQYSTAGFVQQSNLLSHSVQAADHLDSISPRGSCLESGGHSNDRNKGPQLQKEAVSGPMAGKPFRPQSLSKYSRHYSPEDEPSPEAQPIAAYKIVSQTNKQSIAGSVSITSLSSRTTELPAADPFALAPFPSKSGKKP
The test system of the next experiment is RET. Also on record: species or system human, MV4-11 + K-562 + COLO205 + SK-N-BE2 + OVCAR-8. The following applies: read-out: apparent Kd; compound concentrations:100 nM and 1000 nM (sheet 'Samples'); n = 1.
The next experiment concerns SIK2. Also noted: species or system human, MV4-11 + K-562 + COLO205 + SK-N-BE2 + OVCAR-8. Particulars: read-out: apparent Kd; compound concentrations:100 nM and 1000 nM (sheet 'Samples'); n = 1.
The mark [3] stands for this setting: compound concentrations:100 nM and 1000 nM (sheet 'Samples').

Like-named read-outs stand apart in the source and are kept apart here.
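Wherever IC50 is given: NanoBRET target engagement in HEK293T cells transiently expressing full-length PKN3 with C-terminal NanoLuc, displacement of fluorescent tracer K5 (500 nM), BRET read after 2 h equilibration at 37 °C.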

As for `O=C1N=C(Nc2ccccc2)S/C1=C\c1ccc2ncccc2c1` [RO4493940-000], the potency estimated from few doses with CSNK2A1;CSNK2A3 (compound concentrations: 100 nM and 1000 nM (sheet 'Samples'), CATDS: 0.36155727747203598) is 291 nM; in the experiment with CSNK2A2 (compound concentrations: 100 nM and 1000 nM (sheet 'Samples'), CATDS: 0.44448936869789302), 203 nM.

Turning to LY3009120, the IC50 in the experiment with PKN3 [1] (read-out: Average, SD, n = 4) worked out at 513 nM; in the experiment on PKN3 [1] (read-out: Rep 1), 538 nM; with PKN3 [1] (read-out: Rep 2), 1230 nM; with PKN3 [1] (read-out: Rep 3), 112 nM; in the experiment with PKN3 [1] (read-out: Rep 4) it was 173 nM.

Consider `Cl.Cl.NCC(C(=O)Nc1cc(Br)c(-c2ccnc3[nH]ccc23)s1)c1ccccc1.NCC(C(=O)Nc1cc(Br)c(-c2ccnc3[nH]ccc23)s1)c1ccccc1` (stereo not drawn) [GSK1269851A], for which the potency estimated from few doses was 84.4 nM in the experiment on AAK1; 126 nM in the experiment with BMP2K; 449 nM in the experiment with CLK1; 1070 nM with CLK4; 861 nM in the experiment on CSNK2A1;CSNK2A3 (setting [3]); 1130 nM in the experiment with CSNK2A2 (setting [3]). The potency estimated from few doses with FLT4 is 1230 nM; in the experiment on GAK, 63 nM; with GSK3A, 109 nM; in the experiment on GSK3B, 417 nM; in the experiment on MELK, 2320 nM; in the experiment on NUAK1, 1200 nM. For the same compound, the potency estimated from few doses with PAK4 is 736 nM; with PKN1 (setting [3]), 1330 nM; in the experiment with PKN3 [2] (setting [3]), 863 nM; in the experiment with PRKAG1, 416 nM; with Q6ZSR9 it was 54.4 nM; in the experiment with RET it was 539 nM. In the experiment with SIK2, the potency estimated from few doses was 751 nM.

For `CCn1c(-c2nonc2N)nc2c(C#CC(C)(C)O)nc(OCCNC)cc21.Cl` [GSK949675A], the potency estimated from few doses in the experiment with GSK3A is 70.4 nM; in the experiment with GSK3B it was 91.5 nM; with PAK4, 736 nM; in the experiment on PKN1 (setting [3]), 675 nM; in the experiment on PKN3 [2] (setting [3]), 2.48 nM. Moreover, the IC50 came to 669 nM in the experiment with PKN3 [1] (read-out: Average, SD, n = 4); 1950 nM in the experiment with PKN3 [1] (read-out: Rep 1); 441 nM with PKN3 [1] (read-out: Rep 2); 149 nM in the experiment on PKN3 [1] (read-out: Rep 3); 136 nM with PKN3 [1] (read-out: Rep 4).

As to `CC(C)N1CCC(n2cnc(-c3ccc(F)cc3)c2-c2ccnc(N)n2)CC1` [SB-223132], the potency estimated from few doses in the experiment on AAK1 is 730 nM; in the experiment with BMP2K, 531 nM; in the experiment on CLK1 it was 572 nM; in the experiment on CLK4, 686 nM; in the experiment on CSNK2A1;CSNK2A3 (setting [3]), 1070 nM; with CSNK2A2 (setting [3]) it was 1400 nM. The potency estimated from few doses with FLT4 is 968 nM; with GAK, 333 nM; in the experiment on GSK3A it was 359 nM; in the experiment on GSK3B, 441 nM; with NUAK1 it was 1160 nM; with PAK4, 726 nM. The potency estimated from few doses is 1440 nM with PKN1 (setting [3]); 1010 nM with PKN3 [2] (setting [3]); 884 nM in the experiment with PRKAG1; 581 nM in the experiment with Q6ZSR9; 579 nM with RET; 700 nM in the experiment on SIK2.

As for `CN1C[C@@H]2Cn3c(c(C4=C(c5cn(C)c6ccccc56)C(=O)NC4=O)c4ccccc43)C[C@H]2C1.Cl` [RO0320234-001], the potency estimated from few doses with AAK1 is 403 nM; in the experiment with BMP2K it was 933 nM; in the experiment on CLK1, 162 nM; with CLK4 it was 500 nM; in the experiment on CSNK2A1;CSNK2A3 (setting [3]) it was 836 nM; in the experiment on CSNK2A2 (setting [3]), 784 nM. Moreover, the potency estimated from few doses in the experiment with FLT4 was 878 nM; in the experiment on GAK, 186 nM; in the experiment on GSK3A, 99 nM; in the experiment with GSK3B, 50.7 nM; with PAK4, 558 nM; with PKN1 (setting [3]) it was 1970 nM. Moreover, the potency estimated from few doses with PKN3 [2] (setting [3]) was 1500 nM; with PRKAG1, 352 nM; with Q6ZSR9, 533 nM; in the experiment on RET it was 371 nM; in the experiment with SIK2, 230 nM.

With `CCn1c(-c2nonc2N)nc2c(C#CCN)ncc(OCCCN)c21.O=C(O)C(F)(F)F` [GSK561866B], the potency estimated from few doses in the experiment on PKN1 (compound concentrations: 100 nM and 1000 nM (sheet 'Samples'), CATDS: 0.15879588217707499) was 65.5 nM; with PKN3 [2] (compound concentrations: 100 nM and 1000 nM (sheet 'Samples'), CATDS: 0.49894757840635401), 5.21 nM. Moreover, the IC50 in the experiment on PKN3 [1] (read-out: Average, SD, n = 4) stood at 7970 nM; with PKN3 [1] (read-out: Rep 1) it was 13000 nM; in the experiment on PKN3 [1] (read-out: Rep 2) it was 11200 nM; in the experiment on PKN3 [1] (read-out: Rep 3), 4910 nM; in the experiment on PKN3 [1] (read-out: Rep 4) it was 2820 nM.
